# Laboratory results: the supplement of paper PMC6522484
# ± gives the standard deviation of the averaged measurements.
# Legend:
# DLD1 [1] = experiment: cell viability (CellTiter-Glo) relative to plate median (fraction of plate median); higher = more viable cells; conditions: 5 µM; treatment time 24 h; reporter: 7TFP
# In short: (§1)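 Stable lentiviral TCF/Wnt firefly luciferase reporters (7TFP or TCF4/Wnt) were present in the colorectal cancer cell lines used. These cells received library compounds at a final 5 µM for 24 h, and parallel plates were read for firefly luciferase or CellTiterGlo luminescence. Each well was normalised to the plate median, and the value reported is the mean of two independent replicates.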
# HCT116 = experiment: as above; conditions: 5 µM; treatment time 24 h; reporter: TCF4/Wnt
# In short: as §1
# SW480 [2] = experiment: as above; conditions: 5 µM; treatment time 24 h; reporter: 7TFP
# In short: as §1
# DLD1 [3] = experiment: TCF/Wnt firefly luciferase reporter signal relative to plate median (fraction of plate median); higher = higher Wnt reporter signal; conditions: 5 µM; treatment time 24 h; reporter: 7TFP
# In short: as §1
# SW480 [4] = experiment: as above; conditions: 5 µM; treatment time 24 h; reporter: 7TFP
# In short: as §1
SMILES,cell viability (DLD1 [1]),cell viability (HCT116),cell viability (SW480 [2]),TCF/Wnt firefly luciferase reporter signal (DLD1 [3]),TCF/Wnt firefly luciferase reporter signal (SW480 [4])
Fc1ccc([C@@H]2CCNC[C@H]2COc2ccc3c(c2)OCO3)cc1,0.977 ± 0.021,1.02 ± 0.12,1.02 ± 0.021,1.1 ± 0.085,1.13 ± 0.042
C[C@@H]1O[C@@H](O[C@H]2[C@H](Oc3cc(O)c4c(=O)cc(-c5ccc(O)cc5)oc4c3)O[C@H](CO)[C@@H](O)[C@@H]2O)[C@H](O)[C@H](O)[C@H]1O,1.04 ± 0.035,1.03 ± 0.054,0.98 ± 0.015,0.989 ± 0.013,1.02 ± 0.079
C[C@@H]1O[C@@H](O[C@H]2[C@H](Oc3cc(O)c4c(c3)O[C@H](c3ccc(O)cc3)CC4=O)O[C@H](CO)[C@@H](O)[C@@H]2O)[C@H](O)[C@H](O)[C@H]1O,1.07 ± 0.042,0.916 ± 0.11,0.975 ± 0.02,0.992 ± 0.24,1.01 ± 0.16
COc1cc(OC)c(C(C)=O)c(O)c1C,0.992 ± 0.026,0.977 ± 0.1,1.045 ± 0.0071,0.94 ± 0.11,0.885 ± 0.016
Cc1cccc(Nc2ccccc2C(=O)O)c1C,1.03 ± 0.1,1 ± 0.038,1.07 ± 0.014,0.927 ± 0.052,1.01 ± 0.089
OC1(c2ccc(Cl)c(C(F)(F)F)c2)CCN(CCCC(c2ccc(F)cc2)c2ccc(F)cc2)CC1,0.982 ± 0.14,1.08 ± 0.071,0.994 ± 0.023,1.1 ± 0.21,0.931 ± 0.092
CC(=O)Oc1c(C)cccc1C(=O)O,0.9705 ± 0.0064,0.966 ± 0.039,1.02 ± 0.063,0.884 ± 0.13,0.979 ± 0.087
O=[N+]([O-])c1cccc2c(Br)[nH]nc12,0.994 ± 0.0057,1.02 ± 0.021,0.957 ± 0.034,0.984 ± 0.037,0.967 ± 0.13
CO/N=C(\C(=O)N[C@@H]1C(=O)N2C(C(=O)O)=C(CSc3nc(=O)c(O)nn3C)CS[C@H]12)c1csc(N)n1,1.06 ± 0.071,1.06 ± 0.071,0.98 ± 0.071,1.1 ± 0.14,0.96 ± 0.057
CC(=O)[C@H]1CC[C@H]2[C@@H]3CCC4=CC(=O)CC[C@]4(C)[C@H]3CC[C@]12C,1.01 ± 0.078,1.02 ± 0.12,0.992 ± 0.025,0.979 ± 0.03,1.04 ± 0.028
FC(F)(F)C(Cl)Br (stereo not given),0.964 ± 0.035,0.898 ± 0.011,0.9715 ± 0.0035,1.02 ± 0.028,1.1 ± 0.092
COc1ccc(-c2coc3cc(O)ccc3c2=O)cc1,1.01 ± 0.071,1.01 ± 0.15,0.9355 ± 0.00071,0.998 ± 0.046,0.972 ± 0.069
C=C(CC)C(=O)c1ccc(OCC(=O)O)c(Cl)c1Cl,1.01 ± 0.046,1.01 ± 0.046,1.03 ± 0.05,1.11 ± 0.11,1.095 ± 0.0071
